Test results taken from the supplement of paper PMC6555819.

Columns and labels:
Assay in all cases: PBM binding z-score (relative to random genomic background probes); higher = stronger binding; sequences stand for … in GC…GCGATTGACAGCGTAGAATGAAGG
[1] = tested on: PPARg:RXRa DBDmut IVT, anti-RXR (DBD mutation: RXRa K156A/R161A, NR concentration 270 nM, RXRa partner concentration 90 nM)
In short: (§1)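 Scanned fluorescence from custom Agilent 4×180K protein-binding microarrays was regression-normalized. Binding z-scores use random background probes as reference. Ligand-free nuclear receptor dimers were incubated on the arrays for 1 h and detected with antibodies against each partner (one per run).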

[2] = tested on: PPARg:RXRa IVT, anti-PPARg (NR concentration 270 nM, RXRa partner concentration 90 nM)
In short: as §1

[3] = tested on: PPARg DBDmut:RXRa IVT, anti-PPARg (DBD mutation: PPARg1 K132A/R137A, NR concentration 270 nM, RXRa partner concentration 90 nM)
In short: as §1

[4] = tested on: PPARg DBDmut IVT, anti-PPARg (DBD mutation: PPARg1 K132A/R137A, NR concentration 270 nM)
In short: as §1

[5] = tested on: PPARg homodimer (NR concentration 180 nM)
In short: as §1

[6] = tested on: PXR homodimer (NR concentration 270 nM)
In short: as §1

[7] = tested on: RARa:RXR (NR concentration 270 nM, RXRa partner concentration 90 nM)
In short: as §1

[8] = tested on: RARa homodimer (NR concentration 270 nM)
In short: as §1

[9] = tested on: RARb:RXRa (NR concentration 270 nM, RXRa partner concentration 90 nM)
In short: as §1

[10] = tested on: PXR:RXRa (NR concentration 270 nM, RXRa partner concentration 90 nM)
In short: as §1

Q: Which PBM binding z-score [1] does the source give for CTCGAAAGGTCGTGCTCAGGTGAGTATGCCAAAC here?
A: 1.24

Q: What about the PBM binding z-score [2] of the same sequence?
A: 1.96

Q: And the PBM binding z-score [3]?
A: 0.261

Q: And the PBM binding z-score [4]?
A: 0.173

Q: And the PBM binding z-score [5]?
A: 1.39

Q: What about the PBM binding z-score [6] of the same sequence?
A: 0.126

Q: And the PBM binding z-score [7]?
A: 4.18

Q: What about the PBM binding z-score [8] of the same sequence?
A: 0.00788

Q: And the PBM binding z-score [9]?
A: 3.83

Q: How did the PBM binding z-score [1] turn out when ACTAGTGGGTCAGCTGAGGTCACACACAATTCGG was run?
A: 6.51

Q: And the PBM binding z-score [2]?
A: 6.96

Q: What about the PBM binding z-score [3] of the same sequence?
A: 1.71

Q: And the PBM binding z-score [4]?
A: 0.986

Q: And the PBM binding z-score [5]?
A: 4.18

Q: What about the PBM binding z-score [6] of the same sequence?
A: 1.68

Q: And the PBM binding z-score [7]?
A: 5.69

Q: What about the PBM binding z-score [8] of the same sequence?
A: 1.85

Q: And the PBM binding z-score [9]?
A: 4.45

Q: How did the PBM binding z-score [1] turn out when AGTGAAAGTTCAGGACGAGGTAACGTAAAGCACG was run?
A: -0.565

Q: And the PBM binding z-score [2]?
A: 1.36

Q: What about the PBM binding z-score [3] of the same sequence?
A: 0.759

Q: What about the PBM binding z-score [4] of the same sequence?
A: 0.589

Q: What about the PBM binding z-score [5] of the same sequence?
A: 1.57

Q: What about the PBM binding z-score [6] of the same sequence?
A: 1.41

Q: And the PBM binding z-score [7]?
A: 2.9

Q: What about the PBM binding z-score [8] of the same sequence?
A: 0.544

Q: What about the PBM binding z-score [9] of the same sequence?
A: 4.14

Q: With CGTCAAAGTTCAACTAAGGTAACTTAAAGCACGC as the sequence, how does the PBM binding z-score [1] read?
A: 0.256

Q: And the PBM binding z-score [2]?
A: 2.36

Q: And the PBM binding z-score [3]?
A: 0.726

Q: And the PBM binding z-score [4]?
A: 1.28

Q: What about the PBM binding z-score [5] of the same sequence?
A: 3.17

Q: What about the PBM binding z-score [10] of the same sequence?
A: 5.71

Q: What about the PBM binding z-score [6] of the same sequence?
A: 4.62

Q: What about the PBM binding z-score [8] of the same sequence?
A: 1.76

Q: What about the PBM binding z-score [9] of the same sequence?
A: 5.39

Q: How did the PBM binding z-score [1] turn out when CGTCTAAGGTCAAAGGTCAGTGAAGAGATGACGG was run?
A: 4.71

Q: And the PBM binding z-score [2]?
A: 5.84

Q: What about the PBM binding z-score [3] of the same sequence?
A: 0.729

Q: What about the PBM binding z-score [4] of the same sequence?
A: 0.828

Q: What about the PBM binding z-score [5] of the same sequence?
A: 5.87

Q: What about the PBM binding z-score [6] of the same sequence?
A: 2.61

Q: What about the PBM binding z-score [7] of the same sequence?
A: 8.98

Q: And the PBM binding z-score [8]?
A: 4

Q: And the PBM binding z-score [9]?
A: 6.07

Q: For CTCGAAAGGTCGGTTGAGGTCAGTATACGGATAA, which PBM binding z-score [1] is on record?
A: -0.211

Q: What about the PBM binding z-score [2] of the same sequence?
A: 1.36

Q: What about the PBM binding z-score [3] of the same sequence?
A: 0.0267

Q: And the PBM binding z-score [4]?
A: 0.122

Q: And the PBM binding z-score [5]?
A: 3.1

Q: And the PBM binding z-score [6]?
A: 2.85

Q: And the PBM binding z-score [7]?
A: 4.9

Q: What about the PBM binding z-score [8] of the same sequence?
A: 1.04

Q: And the PBM binding z-score [9]?
A: 4.13

Q: ATACCAAGGTGATCGTGAGTTCGTTGATACTAAC was tested. Which PBM binding z-score [1] did it give?
A: 0.668

Q: And the PBM binding z-score [2]?
A: 0.994

Q: What about the PBM binding z-score [3] of the same sequence?
A: -0.0501

Q: And the PBM binding z-score [4]?
A: 0.822

Q: What about the PBM binding z-score [5] of the same sequence?
A: 0.422

Q: What about the PBM binding z-score [6] of the same sequence?
A: 3.19

Q: And the PBM binding z-score [7]?
A: 0.619

Q: And the PBM binding z-score [8]?
A: 0.465

Q: What about the PBM binding z-score [9] of the same sequence?
A: 0.462

Q: TTACAAAGGTGAGCTGAGGTCGTTGATCCAACTC was tested. Which PBM binding z-score [1] did it give?
A: 1.9

Q: What about the PBM binding z-score [2] of the same sequence?
A: 2.58

Q: What about the PBM binding z-score [3] of the same sequence?
A: 0.303

Q: And the PBM binding z-score [4]?
A: -0.224

Q: What about the PBM binding z-score [5] of the same sequence?
A: 1.41

Q: And the PBM binding z-score [10]?
A: 6.04

Q: What about the PBM binding z-score [6] of the same sequence?
A: 0.268

Q: And the PBM binding z-score [8]?
A: -0.325

Q: What about the PBM binding z-score [9] of the same sequence?
A: 3.23

Q: What does the source list for CGTCCAAGGTCATACGAGGTCAGTGAAGACAGAT?
A: PBM binding z-score [1]: 3.46; PBM binding z-score [2]: 4.63; PBM binding z-score [3]: 1.25; PBM binding z-score [4]: 0.789; PBM binding z-score [5]: 5.5; PBM binding z-score [6]: 9.7; PBM binding z-score [7]: 6.69; PBM binding z-score [8]: 2.69; PBM binding z-score [9]: 5.43

Q: How did the PBM binding z-score [1] turn out when CGTCCAAGGTCAAGGGCAGTGAAAGAGACTCGAA was run?
A: 2.83

Q: What about the PBM binding z-score [2] of the same sequence?
A: 4

Q: And the PBM binding z-score [3]?
A: 0.426

Q: What about the PBM binding z-score [4] of the same sequence?
A: -0.438

Q: And the PBM binding z-score [5]?
A: 1.82

Q: What about the PBM binding z-score [6] of the same sequence?
A: 0.609

Q: What about the PBM binding z-score [7] of the same sequence?
A: 3.82

Q: And the PBM binding z-score [8]?
A: 1.15

Q: What about the PBM binding z-score [9] of the same sequence?
A: 5.64

Q: Which PBM binding z-score [1] does the source give for TAGCCAAGGTCAGATCGGGCCAGTATACGCTATA here?
A: 0.246

Q: What about the PBM binding z-score [2] of the same sequence?
A: 1.81

Q: And the PBM binding z-score [3]?
A: 0.476

Q: What about the PBM binding z-score [4] of the same sequence?
A: -0.254

Q: And the PBM binding z-score [5]?
A: 1.38

Q: What about the PBM binding z-score [6] of the same sequence?
A: -0.349

Q: What about the PBM binding z-score [7] of the same sequence?
A: 2.61

Q: And the PBM binding z-score [8]?
A: -0.193

Q: And the PBM binding z-score [9]?
A: 4.3

Q: What does the source list for GCTCGGGGGACAAGGTCAGAGCTTTGTCCGTAGA?
A: PBM binding z-score [1]: 2.28; PBM binding z-score [2]: 3.25; PBM binding z-score [3]: 1.23; PBM binding z-score [4]: 1.71; PBM binding z-score [5]: 1.58; PBM binding z-score [6]: 0.127; PBM binding z-score [7]: 3.59; PBM binding z-score [8]: -0.41; PBM binding z-score [9]: 3.92

Q: Which results are given for ATATGTAGGTTACATGCGGGTCATTCAGGCTATG?
A: PBM binding z-score [1]: 7.67; PBM binding z-score [2]: 7.33; PBM binding z-score [3]: 2.78; PBM binding z-score [4]: 2.03; PBM binding z-score [5]: 1.57; PBM binding z-score [6]: 1.11; PBM binding z-score [7]: 3.24; PBM binding z-score [8]: 0.618; PBM binding z-score [9]: 2.01
